Results published in the supplement of paper PMC13380429.

Legend:
[1] = test system: Vero E6 infected with SARS-CoV-2; test: morphology score (similarity to uninfected cells); higher = more like uninfected cells; details: 24 h
[2] = test system: Vero E6 infected with SARS-CoV-2; test: SARS-CoV-2 infection rate relative to infected DMSO; higher = more infection, active = 60 or less; details: 24 h

SMILES	morphology score [1]	SARS-CoV-2 infection rate [2]
Clc1ccc(C(Cn2ccnc2)OCc2ccc(Sc3ccccc3)cc2)c(Cl)c1 (centres undefined) [fenticonazole] (10 µM)	-0.0119	114% (inactive)
N#C/C(=C\c1cccn1S(=O)(=O)c1cccc([N+](=O)[O-])c1)S(=O)(=O)c1ccc(F)cc1 (10 µM)	-0.181	109% (inactive)
CO[C@@]1(NC(=O)C2SC(=C(C(N)=O)C(=O)O)S2)C(=O)N2C(C(=O)O)=C(CSc3nnnn3C)CS[C@@H]21 (some centres undefined) [cefotetan] (10 µM)	0.104	98% (inactive)
Cc1cc(C)c(Nc2ccnc(Nc3ccc(C#N)cc3)n2)c(C)c1 [dapivirine] (0.833333 µM)	0.07	114% (inactive)
COC1CCN(C(=O)c2cc(Cc3n[nH]c(=O)c4ccccc34)ccc2F)CC1 (10 µM)	0.118	103% (inactive)
O=C1COc2nccc(-c3ccccc3F)c2CN1Cc1cc(C(F)(F)F)cc(C(F)(F)F)c1 (10 µM)	-0.194	108% (inactive)
CCCCN(CCCC)CCC(O)c1cc2c(Cl)cc(Cl)cc2c2cc(C(F)(F)F)ccc12 (centres undefined) [halofantrine] (10 µM)	0.406	79.5% (inactive)
CCOC(=O)[C@]12CC1/C(=N\O)c1ccccc1O2 (some centres undefined) (10 µM)	0.224	90.5% (inactive)
O=C(c1ccccn1)c1cnn2c(-c3ccncc3)ccnc12 [ocinaplon] (10 µM)	-0.0527	117% (inactive)
O=C(O)CCc1ccc(NCc2cccc(Oc3ccccc3)c2)cc1 (10 µM)	-0.132	116% (inactive)
CCOc1ccc(C(=O)OCCN(CC)CC)cc1 [parethoxycaine] (10 µM)	0.157	108% (inactive)
Nc1nc(/C(=C/CC(=O)O)C(=O)N[C@@H]2C(=O)N3C(C(=O)O)=CCS[C@H]23)cs1 [ceftibuten] (10 µM)	0.161	103% (inactive)
C[S+](CC[C@H](N)C(=O)O)C[C@H]1O[C@@H](n2cnc3c(N)ncnc32)[C@H](O)[C@@H]1O (some centres undefined) [ademetionine] (10 µM)	0.0625	96.5% (inactive)
CCCCCCCCCCCCCCCCCCCCCC(=O)O (10 µM)	0.0564	108% (inactive)
CC(C)(NS(=O)(=O)c1ccc(Oc2ccc(F)cc2)cc1)C(=O)NO (10 µM)	0.193	99% (inactive)
CCN[C@@H](C)Cc1cccc(C(F)(F)F)c1 [dexfenfluramine] (10 µM)	-0.224	112% (inactive)
Cc1c(C)c2c(c(C)c1O)CCC(C)(C(=O)O)O2 (centres undefined) [trolox] (0.833333 µM)	0.0965	98.5% (inactive)
O=C1NC(=O)C(c2ccccc2[N+](=O)[O-])=C1Nc1ccc(O)c(Cl)c1 (10 µM)	-0.00184	114% (inactive)
CCC(CC)C(c1ccc(Nc2nc3ccccc3s2)cc1)n1cncn1 (centres undefined) [talarozole] (10 µM)	0.326	74.5% (inactive)
O[C@H]1CC[C@H](Nc2nc(-c3ccccc3)nc3[nH]ccc23)CC1 (10 µM)	0.409	93% (inactive)
CCSc1ccc2c(c1)N(CCCN1CCN(C)CC1)c1ccccc1S2 [thiethylperazine] (10 µM)	0.722	29.5% (active)

SMILES	morphology score [1]	SARS-CoV-2 infection rate [2]
Cc1cccc(C)c1OCC(=O)N[C@@H](Cc1ccccc1)[C@@H](O)C[C@H](Cc1ccccc1)NC(=O)[C@H](C(C)C)N1CCCNC1=O [lopinavir] (10 µM)	0.184	105% (inactive)
C/C(=C\c1csc(C)n1)[C@@H]1C[C@@H]2O[C@]2(C)CCC[C@H](C)[C@H](O)[C@@H](C)C(=O)C(C)(C)[C@@H](O)CC(=O)N1 [ixabepilone] (10 µM)	-0.0812	108% (inactive)
COc1ccc2[nH]c(-c3ccccc3)c(CCNC(C)=O)c2c1 [2-phenylmelatonin] (10 µM)	0.062	107% (inactive)
CC(C)NC[C@@H](O)COc1ccc(CC(N)=O)cc1 (racemic) [atenolol-(+/-)] (10 µM)	0.0556	108% (inactive)
CCOC(=O)Nc1ccc(NCc2ccc(F)cc2)nc1N [flupirtine] (10 µM)	0.0326	99% (inactive)
N#Cc1c(N)nc(SCC(N)=O)c(C#N)c1-c1ccc(OCC2CC2)cc1 (10 µM)	-0.0282	108% (inactive)
N[C@@H](CCC(=O)N[C@@H](CSN=O)C(=O)NCC(=O)O)C(=O)O [S-nitrosoglutathione] (10 µM)	0.164	104% (inactive)
COP(=O)(OC)OC(c1ccc(Cl)cc1)P(=O)(OC)OC (centres undefined) [mifobate] (10 µM)	-0.0183	106% (inactive)
CCN(CC)CCNC(=O)c1ccc(N)cc1 [procainamide] (10 µM)	0.00737	116% (inactive)
CCOC(=O)[C@@](C)(N)Cc1ccc(O)c(O)c1 [methyldopate] (10 µM)	0.0423	108% (inactive)
OC[C@H]1O[C@@H](n2cnc3c(N[C@H]4CCC[C@@H]4O)ncnc32)[C@H](O)[C@@H]1O (10 µM)	0.227	100% (inactive)
C[C@@H](Oc1cc(-n2cnc3ccc(CN4CCN(C)CC4)cc32)sc1C(N)=O)c1ccccc1C(F)(F)F (0.833333 µM)	0.0643	94% (inactive)
NCC(=O)O (10 µM)	0.146	104% (inactive)
CCC[N+]12[C@H](O)[C@@H](CC)[C@@H]3C[C@H]1[C@@H]1N(C)c4ccccc4[C@]14C[C@H]2[C@@H]3[C@H]4O [neo-gilurytmal] (10 µM)	-0.0363	116% (inactive)
COc1cc(C#N)ccc1S(=O)(=O)Nc1ccc2c(c1)cc(C)c(=O)n2C (10 µM)	0.0143	102% (inactive)
O=C(O)CCc1c(C(=O)O)[nH]c2cc(Cl)cc(Cl)c12 (10 µM)	-0.0263	104% (inactive)
CC(C)(C)[C@H]1CC[C@H](CC2=C(O)C(=O)c3ccccc3C2=O)CC1 [buparvaquone] (0.833333 µM)	0.0418	94% (inactive)
O=C(CNC(=O)c1cccc(C(F)(F)F)c1)N[C@@H]1CCN(Cc2ccc(Cl)cc2)C1 [teijin-compound-1] (10 µM)	-0.116	103% (inactive)
O=C(O)[C@H]1CN(C/C=C/P(=O)(O)O)CCN1 [midafotel] (10 µM)	0.0949	89% (inactive)
Cc1nc2ccccc2c(-c2ccc3c4c(ccnc24)CCO3)c1[C@H](OC(C)(C)C)C(=O)O (10 µM)	0.0152	104% (inactive)
Cc1cc(C2CCCCC2)n(O)c(=O)c1 [ciclopirox] (0.833333 µM)	0.0975	96.5% (inactive)

SMILES	morphology score [1]	SARS-CoV-2 infection rate [2]
O=C(NC1CCN(CCCCC2(C(=O)NCC(F)(F)F)c3ccccc3-c3ccccc32)CC1)c1ccccc1-c1ccc(C(F)(F)F)cc1 [lomitapide] (0.833333 µM)	0.223	87.5% (inactive)
O=C(O)CCCCCCCC(=O)O [azelaic-acid] (10 µM)	0.0279	104% (inactive)
CCCN1CC(NS(=O)(=O)N(CC)CC)CC2Cc3c(O)cccc3CC21 (centres undefined) [quinagolide] (10 µM)	-0.243	112% (inactive)
COCCNC(=O)Cn1cnc([N+](=O)[O-])n1 [sanazole] (10 µM)	0.122	93% (inactive)
COc1ccc(S(=O)(=O)Nc2cc(Cl)cc(Cl)c2OC)cc1N1CCNCC1 (10 µM)	0.132	97.5% (inactive)
O=C1c2ccccc2-n2c1nc1ccccc1c2=O [tryptanthrin] (10 µM)	0.145	96% (inactive)
Cc1ccccc1NC(=O)Nc1ccc(CC(=O)N(C)[C@@H](CC(C)C)C(=O)NCC[C@H](NC(=O)[C@@H]2CCCN2S(=O)(=O)c2cc(Cl)cc(Cl)c2)C(=O)O)cc1 (10 µM)	0.157	91% (inactive)
O=c1cc(-c2ccccc2)oc2cc(O)cc(O)c12 [chrysin] (10 µM)	0.175	104% (inactive)
O=C(OCC(COC(=O)c1cccnc1)(COC(=O)c1cccnc1)COC(=O)c1cccnc1)c1cccnc1 [niceritrol] (0.833333 µM)	0.129	96.5% (inactive)
CC(C)NCC(O)c1cc(O)cc(O)c1 (centres undefined) [metaproterenol] (10 µM)	0.132	104% (inactive)
Cn1ncc(Cl)c1-c1cc(C(=O)N[C@H](CN)Cc2ccc(F)c(F)c2)oc1Cl [uprosertib] (10 µM)	0.441	96.5% (inactive)
OC(c1ccccc1)C1CCN(CCc2ccccc2)CC1 (centres undefined) (10 µM)	-0.103	106% (inactive)
CNCCC(Oc1ccccc1OC)c1ccccc1 (centres undefined) [nisoxetine] (10 µM)	0.135	96.5% (inactive)
COc1cc(OC)c2c(=O)[nH]c(-c3cc(C)c(OCCO)c(C)c3)nc2c1 [apabetalone] (0.833333 µM)	0.0872	106% (inactive)
Cc1cc(C(C)(C)C)c(O)c(C)c1CC1=NCCN1 [oxymetazoline] (10 µM)	0.233	100% (inactive)
CO[C@@H]1[C@H](O)[C@@H](CO)O[C@H]1n1cnc2c(NC3CCCCC3)ncnc21 (10 µM)	-0.0183	108% (inactive)
c1ccc2c(c1)CCCC2C1=NCCN1 (centres undefined) [tetrahydrozoline] (0.833333 µM)	0.00054	103% (inactive)
N[C@@H](Cc1cc(-c2ccc(Cl)cc2Cl)cc(CP(=O)(O)O)c1O)C(=O)O (10 µM)	-0.167	107% (inactive)
COC(=O)C1=C(C)NC(C)=C(C(=O)OC)C1c1ccccc1[N+](=O)[O-] [nifedipine] (10 µM)	-0.0637	106% (inactive)
CCOC(=O)CNC(=O)[C@@H]1CCCN1C(=O)Cc1ccccc1 (10 µM)	-0.0562	104% (inactive)
